Screening results as filed in PubChem.
In the library only some 2.8% were active in any assay of this set; here they are far more common.
WRN helicase inh-1: inhibitors of human WRN helicase | Q14191 | WRN helicase unwinding, fluorescent forked duplex, kinetic | Potency, µM (series often up to 114 µM), inactives show top-dose activity change, negative = inhibition, most hits filed as inhibitors | hit rate 0.46% among 360,000; further: potency means the concentration at half of the fitted maximal effect; on the % scale 0 is the no-effect control and ±100 the full control effect; nearly all actives have a fitted effect of over 55% in size
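Screening of the MLSMR collection measured strand separation of a quenched forked DNA duplex (100 nM) by 20 nM WRN with 2 mM ATP, all final. Compounds were preincubated with enzyme 15 min at room temperature.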
Pol kappa inh: blocks human DNA polymerase kappa activity; hit rate 0.53% among 400,000; purified Pol kappa, fluorescent DNA synthesis assay, 10 min; AID 588579; Potency, µM (doses to about 107 µM), for the others: at the highest dose activity, negative = inhibition, actives largely listed as inhibitors; Q9UBT6; further: potency means the concentration at half of the fitted maximal effect; on the % scale 0 is the no-effect control and ±100 the full control effect
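Pol kappa 10 nM + cpd, 15 min RT; start w/ substrate 50 nM final; fluorescence kinetic read, 0 and 10 min. Neg ctrl: buffer, no enzyme.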
Pol beta inh-1: DNA polymerase beta (human) inhibition. P06746. Pol beta primer extension/strand displacement, fluorescence kinetic. Potency, µM (series often up to 114 µM), for inactives: at the top dose activity change, negative = inhibition, usual class: inhibitors. hit rate 1.3% among 340,000. AID 485314; further: potency means the concentration at half of the fitted maximal effect; on the % scale 0 is the no-effect control and ±100 the full control effect
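Pol beta (10 nM) and compounds were preincubated 15 min at room temperature, then 50 nM substrate (final) started primer extension/strand displacement. Reads were taken at 0 and 10 min; concentration-response data were fitted to a four-parameter Hill equation.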
POLI inh: inhibitors of human DNA polymerase iota; AID 588590; Potency, µM (titrated, usually from 115 µM), for inactives: at the highest dose activity, negative = inhibition, most hits filed as inhibitors; hit rate 1% among 390,000; Pol iota fluorescent replication assay, 10 min; further: potency means the concentration at half of the fitted maximal effect
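Pol iota at 10 nM preincubated 15 min with compounds at room temperature; reaction started with fluorescent substrate, 50 nM final. Fluorescence read kinetically at 0 and 10 min; buffer-only wells as negative control.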
PI5P4Ka inh: inhibitors of human PI5P4K alpha. P48426. PI5P4Kalpha enzyme, ADP-Glo luminescence, 60 min; hits give low values. max response, %. hit rate 1.2% among 330,000; active means max response of -50% or lower; inconclusive means between -30% and -50%; inactive means -30% or higher; further: value at the top dose of about 77 µM; on the % scale 0 is the no-effect control and ±100 the full control effect
Target sequence (P48426 whole entry, looked up): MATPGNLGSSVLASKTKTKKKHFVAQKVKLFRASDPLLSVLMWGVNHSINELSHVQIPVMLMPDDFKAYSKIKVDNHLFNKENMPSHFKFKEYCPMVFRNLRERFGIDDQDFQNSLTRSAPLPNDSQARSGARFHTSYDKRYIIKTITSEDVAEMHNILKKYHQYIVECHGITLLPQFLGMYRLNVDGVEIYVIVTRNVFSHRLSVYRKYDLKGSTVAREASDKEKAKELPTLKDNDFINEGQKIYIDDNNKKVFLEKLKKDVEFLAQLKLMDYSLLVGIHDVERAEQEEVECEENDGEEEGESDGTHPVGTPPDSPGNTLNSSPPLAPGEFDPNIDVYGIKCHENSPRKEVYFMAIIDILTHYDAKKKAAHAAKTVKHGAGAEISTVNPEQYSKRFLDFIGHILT
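Reactions run in 0.038 M HEPES pH 7.4, 0.28 mM EGTA, 0.1% CHAPS and 5% DMSO, with PI5P4Kalpha, substrate, compound and 5 microM ATP final, one hour at room temperature. Readout is ADP-Glo luminescence.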
Pol eta inh-1: blocks human DNA polymerase eta activity; Q9Y253; recombinant Pol eta, fluorescent DNA replication assay; Potency, µM (doses to about 114 µM), for the others: at the top dose activity change, negative = inhibition, most hits filed as inhibitors; hit rate 1.2% among 390,000; AID 588591; further: potency means the concentration at half of the fitted maximal effect; on the % scale 0 is the no-effect control and ±100 the full control effect
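Pol eta (10 nM) was preincubated with compounds for 15 min at room temperature, after which fluorescent replication substrate (50 nM final) was added to start the reaction. Fluorescence was read kinetically at 0 and 10 min.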
Pol beta inh-2: Validate hits inhibiting human DNA polymerase beta; hit rate 87% among 250; Pol beta primer extension/strand displacement, fluorescence kinetic; shares compounds with Pol beta inh-1; Potency, µM, usual class: inhibitors; calls by dose curve; further: potency means the concentration at half of the fitted maximal effect
Klenow counter: Klenow polymerase inhibition, pol beta selectivity check. shares compounds with Pol beta inh-1. Klenow exo- polymerase counter-screen, fluorescent DNA substrate. activity change, negative = inhibition, % at 57.1 µM. 250 tested, under 10 active. AID 540300
HIV RT counter: counter-screen for DNA polymerase beta inhibitors: HIV-1 RT inhibition | shares compounds with Pol beta inh-1 | HIV-1 RT polymerase activity, counter-screen | activity % (negative = inhibition, positive = activation), % at 57.1 µM | 250 tested, under 10 active | AID 540301
POLB inh gel: validation of human DNA polymerase beta inhibitors. shares compounds with Pol beta inh-1. radiolabeled primer extension gel assay, phosphorimager. inhibition, % at 10 µM. hit rate 91% among 110;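 active means inhibition at 10 µM of 30% or more; inconclusive means no clear call, values can overlap the other calls; inactive means inhibition at 10 µM under 30%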
TbPGK inh: blocks T. brucei phosphoglycerate kinase; shares compounds with Pol kappa inh; TbPGK coupled GAPDH assay, Kinase-Glo luminescence; Potency, µM (titrated, usually from 57.5 µM), for the others: at the top dose activity change, negative = inhibition, hits mostly inhibitors; hit rate 79% among 500; further: potency means the concentration at half of the fitted maximal effect; on the % scale 0 is the no-effect control and ±100 the full control effect; nearly all actives have a fitted effect of over 65% in size
POLI cherry-pick: Confirm cherry-picked inhibitors of human polymerase iota; shares compounds with Pol kappa inh; Pol iota primer extension, TAMRA/BHQ fluorescence; Potency, µM, usual class: inhibitors; hit rate 77% among 1,500; AID 720496; further: potency means the concentration at half of the fitted maximal effect
Pol eta inh-2: Pol eta (human) inhibition, cherry-pick confirmation; hit rate 64% among 2,600; Potency, µM, hits mostly inhibitors; Pol eta primer extension, TAMRA/BHQ fluorescence, 10 min; shares compounds with Pol eta inh-1; AID 720502; further: potency means the concentration at half of the fitted maximal effect
WRN helicase inh-2: WRN helicase inhibition, cherry-pick retest; WRN helicase DNA unwinding, fluorescence kinetic; hit rate 63% among 610; shares compounds with WRN helicase inh-1; AID 720497; Potency, µM (doses to about 57.1 µM), for inactives: at the highest dose activity, negative = inhibition, most hits filed as inhibitors; further: potency means the concentration at half of the fitted maximal effect; nearly all actives have a fitted effect of over 65% in size
TO DNA binding: DNA binding via thiazole orange displacement; Potency, µM (titrated, usually from 57.1 µM), for inactives: at the top dose activity change, negative = inhibition, most hits filed as inhibitors; hit rate 10% among 610; AID 720499; thiazole orange DNA binding displacement, fluorescence; shares compounds with WRN helicase inh-1;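 further: drop in dye fluorescence marks compound binding to DNA; potency means the concentration at half of the fitted maximal effect; on the % scale 0 is the no-effect control and ±100 the full control effect; nearly all actives have a fitted effect of over 60% in size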
BLM helicase inh: counter-screen for WRN helicase inhibitors: human BLM helicase inhibition; Potency, µM (highest dose often 57.1 µM), for inactives: at the highest dose activity change, negative = inhibition, hits mostly inhibitors; shares compounds with WRN helicase inh-1; Recombinant BLM helicase DNA unwinding, red fluorescence; AID 720503; hit rate 60% among 610; further: potency means the concentration at half of the fitted maximal effect; nearly all actives have a fitted effect of over 60% in size
ADP-Glo counter: ADP-Glo luciferase interference, PI5P4K counter-screen. ADP-Glo detection counter-screen, luciferase luminescence, no enzyme. shares compounds with PI5P4Ka inh. Potency, µM (top dose mostly 76.9 µM), for the others: at the top dose activity change, negative = inhibition, actives largely listed as inhibitors. AID 743285. 1,100 tested, under 10 active
Starred values were filed as active, the others as inactive; ? = inconclusive; . = no result shown; [ ] = another dose, or the depositor's remark. Unless noted, the call rests on the fitted dose curve; in most records, active means well fitted curve in the direction sought with a large enough effect; inconclusive means small, poorly fitted or top-dose-only effect, or another doubt; inactive means no such curve, though single readings can be large; an effect the other way counts as inactive or inconclusive.

SMILES	WRN helicase inh-1	Pol kappa inh	Pol beta inh-1	POLI inh	PI5P4Ka inh	Pol eta inh-1	Pol beta inh-2	Klenow counter	HIV RT counter	POLI cherry-pick	Pol eta inh-2	ADP-Glo counter	others
COc1ccc(NC(=O)c2cc(-c3ccco3)nc3ccccc23)cc1S(=O)(=O)N1CCOCC1	?	39.8µM*	2µM*	?	-58.9*	15.8µM*	10*	-9.9	-9.2	15*	16.9*	-10.0%
CC(Sc1nc(C(C)(C)C)cc(-c2ccccc2)c1C#N)C(=O)Nc1ccccc1 (stereo not drawn)	-35.5%	-6.6%	-12.5%	3.9%	-14.0	-9.1%	.	.	.	.	.	.
CCn1nc(C(=O)OCC(=O)Nc2ncc(Cl)c(C)c2Cl)c2ccccc2c1=O	?	-12.3%	-7.4%	?	?	?	.	.	.	.	.	.	WRN helicase inh-2=-28.9%;TO DNA binding=-12.0%;BLM helicase inh=?
O=C(Nc1nc(-c2ccco2)c(-c2ccco2)s1)C1CC(=O)N(c2ccc3c(c2)OCCO3)C1 (stereo not drawn)	12.6µM*	20µM*	8.91µM*	7.94µM*	-76.1*	8.91µM*	?	-26.0	-3.3	.	.	3.0%	POLB inh gel=97.1*
O=C(Oc1ccc2c(c1)OCO2)c1cc2c(s1)CCC2	?	20µM*	10µM*	5.01µM*	-53.1*	3.98µM*	15.8*	-31.0	30.0	18.9*	67.5*	-8.8%	TbPGK inh=?
CCn1c(CSc2nc3ccccc3s2)nnc1SCC(=O)c1ccc(O)c(O)c1	?	?	4.47µM*	35.5µM*	.	?	2*	-32.7	?	37.7*	?	.	WRN helicase inh-2=1.36µM*;TO DNA binding=27.1µM*;BLM helicase inh=?
CSCC[C@H](NC(=O)[C@H](CC(C)C)NC(=O)CNC(=O)[C@H](Cc1ccccc1)N(C)C(=O)[C@H](Cc1ccccc1)NC(=O)[C@H](CC(=O)O)NC(=O)[C@@H](N)CC(=O)O)C(N)=O	.	9.6%[60.1 µM]	.	.	.	.	.	.	.	.	.	.
